KB-3-1 cytotox: kills parental KB-3-1 adenocarcinoma cells; KB-3-1 viability, CellTiter-Glo ATP luminescence, 72 h; hit rate 1.4% among 400,000; AID 1347075; Potency, µM (titrated, usually from 46.1 µM), actives largely listed as cytotoxic; note: nearly all actives have a fitted effect of over 60% in size
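Here the drug-naive KB-3-1 line serves as comparator for MDR sub-line selectivity; cells received compound titrations, 72 h at 37 °C, then CellTiter-Glo readout.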
HT1080 IDH1KD tx: kills HT-1080 cells with IDH1 knockdown. hit rate 2% among 360,000. HT-1080 IDH1 knockdown viability, ATP luminescence, 48 h. Potency, µM (doses to about 46.1 µM), usual class: cytotoxic
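Cytotoxicity counter-line: IDH1KD HT-1080, 48 h, CellTiter-Glo. Curves classed by r2, magnitude and activity.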
HT1080-NT tox: kills 2HG-producing HT-1080-NT fibrosarcoma cells | HT-1080-NT fibrosarcoma viability, CellTiter-Glo ATP luminescence, 48 h | Potency, µM (doses to about 46.1 µM), hits mostly cytotoxic | hit rate 1.6% among 360,000 | AID 686970;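 note: NT is the 2HG producing partner of a matched IDH1 knockdown line; nearly all actives have a fitted effect of over 55% in size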
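HT-1080-NT; 750 cells/well; 5% FBS RPMI; 48 h compound, 37 degrees C; CellTiter-Glo luminescence; curve fitting and curve-class assignment.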
KB-V1 cytotox: KB-V1 MDR subline cytotoxicity; KB-V1 MDR cells viability, CellTiter-Glo, 72 h; Potency, µM (highest dose often 46.1 µM), hits mostly cytotoxic; hit rate 3.4% among 400,000; AID 1347076; note: nearly all actives have a fitted effect of over 60% in size
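qHTS viability screen in drug-selected KB-V1 MDR cells: 72 h compound treatment at 37 degrees C, ATP luminescence end point.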
IL-1B inflam inh: inhibitors of inflammasome signaling (IL-1 beta secretion); hit rate 4.7% among 360,000; activity change, % at 57.5 µM; THP-1 LPS/ATP IL-1B secretion, AlphaLISA, 16 h; hits give low values; in the data active = activity change below about -50%; inconclusive = mostly about -30% to -49%
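Secreted IL-1B measured by AlphaLISA bead assay after 16 h compound exposure of THP-1 cells; compounds (final up to 57.5 uM) added 1 h before LPS (250 ng/mL) and ATP (1.25 mM) stimulation; lower signal means less secretion.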
Numbers stand for hits; 0 = inactive; ? = inconclusive; - = no result given. Most compounds without a hit are left out; they make up all but 8.8% or so of the library. Unless noted, calls come from the whole dose curve; as a rule, active = well fitted curve in the direction sought with a large enough effect; inconclusive = small, poorly fitted or top-dose-only effect, or another doubt; inactive = no such curve, though single readings can be large; an effect the other way counts as inactive or inconclusive.

SMILES	KB-3-1 cytotox	HT1080 IDH1KD tx	HT1080-NT tox	KB-V1 cytotox	IL-1B inflam inh
Cc1cc(C(=O)OCC(=O)Nc2ccc(F)cc2F)c(C)o1	0	0	0	0	-55
COc1ccc(CNC2CCCc3ccccc32)c(OC)c1 (stereo unspecified)	0	0	0	0	-50
Cc1cccc(NC(=O)c2ccc([N+](=O)[O-])o2)c1C	0	18.4µM	23.1µM	?	-88.9
Cc1ccc(-c2nc(C#N)c(N3CCC(C)CC3)o2)cc1	0	0	0	0	0
Oc1ccc(CN2CCCCC2)c2cccnc12	?	1.4µM	3.2µM	?	0
COc1ccc(C(=O)n2nc(-c3ccco3)nc2NCc2cccs2)cc1OC	0	-	-	0	-
CC1(Cc2ccc(C(F)(F)F)o2)C(=O)Nc2cc(-c3ccc(F)cc3F)ccc21 (stereo unspecified)	?	?	?	?	-64
CCOC(=O)N1CCN(S(=O)(=O)c2ccc(C(=O)Nc3sc4c(c3C(=O)OC)CCN(C)C4)cc2)CC1	?	?	18µM	?	-100
O=C(CCC1N=C2c3ccccc3N=C(SCc3ccccc3F)N2C1=O)NC1CCCCC1 (stereo unspecified)	0	-	-	?	-
Clc1ccccc1CSc1nnc(-c2ccncc2)o1	0	0	0	0	0
NC(=S)N=Nc1c(O)n(CCCl)c2ccc(Br)cc12	?	0	0	?	-101
COc1ccc(NC2=NCC(Cc3ccc(Br)cc3)S2)cc1 (stereo unspecified)	23.1µM	20.6µM	?	0	-90.7
O=C(CSc1nc(C2CC2)nc2c1cnn2-c1ccccc1)Nc1c[nH]c(=O)[nH]c1=O	0	0	0	0	0
CC(=O)N/C(=C\c1ccccc1)C(=O)OCc1ccccc1	0	0	0	0	0
Cc1nc([N+](=O)[O-])cn1CC(=O)Nc1ccc(F)c(Cl)c1	0	0	0	0	0
COc1ccc(CNC(=O)C(=O)NCC2OCCN2S(=O)(=O)c2ccc(OC)cc2)cc1 (stereo unspecified)	0	0	0	?	0
COc1cccc(OCc2nc3ccccc3n2Cc2ccccc2)c1	0	-	-	0	-
COCCCNC(=O)c1c(N)n(/N=C/c2cccnc2)c2nc3ccccc3nc12	0	0	0	0	?
CCOC(=O)c1ccc(N=c2ssnc2Cl)cc1	0	0	0	0	-89
Fc1cc2[nH]c(=S)[nH]c2c(Br)c1N1CCSCC1	2.06µM	?	0	?	0
Cc1ccc(CCNC(=O)c2ccc3c(c2)N(Cc2ccc(F)cc2)CCS3)cc1	0	-	-	0	-
CC1=C(C(=O)OC2CCCCC2)C(c2ccc(F)cc2)NC(=O)N1 (stereo unspecified)	0	0	0	0	-53
O=C(O)C1CCN(c2nc(-c3ccccc3)nc3c2oc2ccccc23)CC1	0	0	0	0	0
Cc1ccc(Cl)cc1N1CCN(C(=O)c2cn(C)c(=O)c3c2c2ccccc2n3C)CC1	0	0	0	?	-68
CN(Cc1ccccc1)C(=O)CSc1nnc(-c2ccco2)n1-c1ccccc1	0	0	0	3.66µM	0
SMILES	KB-3-1 cytotox	HT1080 IDH1KD tx	HT1080-NT tox	KB-V1 cytotox	IL-1B inflam inh
O=C(Nc1ccccc1)N1CCN(c2cccc(C(F)(F)F)c2)CC1	0	0	0	?	-50
O=C(CSc1nc2ccc(Cl)cc2[nH]1)NCc1ccco1	0	0	0	?	-67.1
CCCCNC(=O)C1CCC(Cn2c(=O)c3sccc3n(CC(=O)N3CCCC3)c2=O)CC1 (stereo unspecified)	0	-	-	0	-
Nc1nonc1C(=O)NCCNCc1ccccc1OCc1ccccc1F	0	?	?	0	0
CC(=O)NNC(=O)CSc1nnc(-c2ccccc2)c(-c2ccccc2)n1	0	0	0	0	0
Cc1cccc(OCCn2c(=S)[nH]c3ccccc32)c1	0	?	0	0	0
Cc1nc2cc(-c3ccc(Cl)cc3)nn2c(NCCN(C)C)c1C	0	0	?	0	-75
COC(=O)c1csc(S(=O)(=O)N2CCOCC2)c1OC	0	0	0	?	0
Cc1ccc(NC(=O)CCl)c(C)c1	16µM	?	?	?	-99

Assay outcomes from PubChem BioAssay.
